Laboratory results reported in PubChem BioAssay.

Test: small-molecule microarray binders of probe aWnt5a, primary screen, biochemical, biotinylated probe, 635/667 nm fluorescence (AID 1113);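 note: score merges 667 nm fluorescence intensity with signal-to-noise per printed feature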
Conditions: higher = more signal

Structure (SMILES) | composite z-score
COc1cc(C(O)C2C=CC3C(=O)N(C)C(=O)C3N2NC(=O)OC(C)(C)C)cc(OC)c1OC (stereo not drawn) | 0.343
COc1ccc([Si](C)(C)[C@@H]2[C@@H](CC(=O)N(CCO)Cc3ccccc3)O[C@]3(C(=O)N(C)c4c(Br)cc(C)cc43)[C@H]2C)cc1 | 0.168
COC(=O)[C@@]1(Cc2ccccc2)[C@H]2c3cc(C(=O)N(C)C)n(Cc4ccccn4)c3C[C@H]2CN1C(=O)c1ccccc1 | 0.241
O=C1NC(=O)C2C1C=CC(C(O)CCc1ccccc1)N2Nc1ccccn1 (stereo not drawn) | -0.0445
CCOC(=O)C1=CCC(c2cccc(Cl)c2)O1 (stereo not drawn) | -0.0492
C=C(COC)C(=O)CC[C@H](OC(=O)c1ccccc1-c1ccccc1C(=O)O)c1ccc(CO)o1 | -0.128
N#Cc1ccc(NN2C(C(O)c3ccco3)C=CC3C(=O)N(c4ccccc4)C(=O)C32)cc1 (stereo not drawn) | 0.0012
COC(=O)C(CC#Cc1ccc2c(c1)[C@]1(C(=O)N2)[C@H](C(=O)N2CCc3cc(OC)c(OC)cc3C2)[C@H]2C(=O)O[C@H](c3ccccc3)[C@H](c3ccccc3)N2[C@@H]1c1ccc(OCCO)cc1)C(=O)OC | -0.0236
